About 83,000 compounds went through this panel and 20% of them were active in at least one assay; those are over-represented in the sample as a whole.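 Single-concentration screen, 48 h exposure, 96-well plates. Endpoint: percent growth. Below 10 = active.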 Calls of active or inactive are those of the source.
Test system: SK-MEL-5 melanoma
Test: NCI-60 one-dose screen, 48 h (100 = growth as untreated, 0 = no growth, -100 = all killed)
Details: 10 µM unless noted

Row | SMILES | growth
1 | O=C(CSc1nccc(=O)[nH]1)Nc1ccc(-c2nc3ccccc3[nH]2)cc1 | 99.7% (inactive)
2 | N[C@@H](Cc1cn(-c2ccnc3ccccc23)nn1)C(=O)O | 103% (inactive)
3 | CCOC(=O)c1c(Nc2ccccc2)nn2c(N)c(C#N)c(-c3ccc(F)cc3)nc12 | 88.7% (inactive)
4 | O=C(N/N=C/c1ccc([N+](=O)[O-])o1)c1[nH]c2ccc(Br)cc2c1-c1ccccc1 | -84% (active)
5 | CN(C)CCCNc1c2ccc(Cl)cc2nc2c1oc1ccc(Cl)cc12 | 77.1% (inactive)
6 | Cc1c(NC(=O)CSc2nc3sc4c(c3c(=O)n2-c2ccc(Cl)cc2)CCCC4)c(=O)n(-c2ccccc2)n1C | 87.2% (inactive)
7 | CC(C)(C)Nc1nc2c(OCCc3ccccc3)cccn2c1-c1ccc(Cl)cc1 | -71.6% (active)
8 | CN(C)CCCNc1c2ccc(Cl)cc2nc2c1oc1ccccc12 | -98.1% (active)
9 | COc1ccccc1C(=O)CSc1nc(Nc2ccc(S(N)(=O)=O)cc2)c2ccccc2n1 | 91.7% (inactive)
10 | COc1ccccc1/C=C/C=N/NC1=NC2C(S1)N(C)C(=O)N2C (centres undefined) | 33.8% (inactive)
11 | COc1cccc(N2CCN(c3ncnc4c3[nH]c3ccc(F)cc34)C[C@@H]2C)c1 | -90.9% (active)
12 | O=C(CSc1nnc(-c2ccc3nc(-c4ccc(Cl)cc4)[nH]c3c2)o1)Nc1ccc(C(=O)/C=C/c2ccc(Cl)cc2)cc1 | 93.7% (inactive)
13 | Cc1nc2cnc(N)c(C#Cc3cncc(C(=O)Nc4ccc(Cl)c(C(F)(F)F)c4)c3)c2nc1C | 86.9% (inactive)
14 | Cc1ccc(C(=O)Nc2cccc(C(F)(F)F)c2)cc1Nc1nc(-c2cnccn2)nc2c1cnn2C | 57.6% (inactive)
